Source: PubChem BioAssay (NCI)
Compounds without any hit were thinned out: in the full panel of roughly 83,000, 20% have a hit.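 Assay: single dose, 48 h. Readout: percent growth (0 = no net growth; negative = cell death). Active: <10.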 Active and inactive are the calls of the source.

Tested on: OVCAR-3 ovarian
Assay: NCI-60 one-dose screen, 48 h (100 = growth as untreated, 0 = no growth, -100 = all killed)
Details: 10 µM

Which growth does the source give for `CCN(CC)CCNc1ccc(CO)c2oc3cc(Cl)ccc3c(=O)c12` here?
Its growth is 91.8% (inactive).

How did the growth turn out when `O=C(O)C(SC(C(=O)O)c1ccccc1)c1ccccc1` (stereo unspecified) was run?
Its growth is 114% (inactive).

For `COc1ccc(-c2nc3ccccn3c2-c2nnc(-c3cc(OC)c(OC)c(OC)c3)o2)cc1`, which growth is on record?
Its growth is 40.4% (inactive).

`N#Cc1c(C#N)c(SSc2c(C#N)c(C#N)c(N)n2-c2ccccc2)n(-c2ccccc2)c1N` was tested. Which growth did it give?
The growth was 127% (inactive).

With `Cc1ccc(-c2nc(/C=C3/C(=O)N(C)c4ccc(F)cc43)c3ccccn23)cc1` as the molecule, how does the growth read?
The growth was 112% (inactive).

Which growth does the source give for `CN1CC[C@@H](c2c(O)cc(O)c3c(=O)cc(-c4ccccc4Cl)oc23)[C@@H](O)C1` here?
The growth was 13.6% (inactive).

With `NC1=NC(=O)C(c2ccccc2)(c2ccccc2)S1` as the molecule, how does the growth read?
The growth was 119% (inactive).

How did the growth turn out when `CCc1ccc2c(c1)N(CCO)C1=C(C(=O)OC1)C2c1ccccc1` (stereo unspecified) was run?
The growth was 111% (inactive).

How did the growth turn out when `Cc1cccc2c(NCCN(C)C)c3cccc(C(=O)NCCN(C)C)c3nc12` was run?
The growth was 13.9% (inactive).

With `COc1ccc2c(c1)/C(=C\c1c[nH]c3ccc(OC)cc13)C(=O)N2` as the molecule, how does the growth read?
Its growth is 52.6% (inactive).

How did the growth turn out when `Nc1ccn(C2CC(O)C(CO)O2)c(=O)n1` (stereo unspecified) was run?
The growth was 123% (inactive).

Which growth does the source give for `COc1cccc(C2C3=C(COC3=O)N(CCO)c3cc(OC)ccc32)c1` (stereo unspecified) here?
The growth was -50% (active).

For `C=C(C(=O)c1ccccc1)C(NC(C)(C)C)c1ccccc1` (stereo unspecified), which growth is on record?
Its growth is -65.9% (active).

With `CCCC1(CC(=O)O)OCCc2c1[nH]c1ccccc21` (stereo unspecified) as the molecule, how does the growth read?
Its growth is 109% (inactive).

`CN(C)C(=S)N/N=C\C=N/NC(=S)N(C)C` was tested. Which growth did it give?
Its growth is 9.87% (active).

How did the growth turn out when `C=C(NC(=O)C(=C)NC(=O)c1csc(C2=NC3c4csc(n4)C4NC(=O)c5csc(n5)C(C(C)(O)C(C)O)NC(=O)C5CSC(=N5)/C(=C/C)NC(=O)C(C(C)O)NC(=O)c5csc(n5)C3(CC2)NC(=O)C(C)NC(=O)C(=C)NC(=O)C(=C)NC(=O)C(C(C)C)NC2C=Cc3c(C(C)O)cc(nc3C2O)C(=O)OC4C)n1)C(N)=O` (stereo unspecified) was run?
Its growth is 13.4% (inactive).

How did the growth turn out when `CN(C)CCN1C(=O)c2cccc3cc(N)cc(c23)C1=O` was run?
Its growth is 56.2% (inactive).

For `COc1ccc(N2C(=O)C3c4[nH]c5ccc(OCc6ccccc6)cc5c4C4CCC(C(C)C)CC4C3C2=O)cc1` (stereo unspecified), which growth is on record?
The growth was 109% (inactive).

`CC(C)C[C@H](NC(=O)[C@H](Cc1cccc2ccccc12)NS(=O)(=O)c1cccc2cccnc12)B(O)O` was tested. Which growth did it give?
The growth was -77.1% (active).

For `NC(=O)SCC(=O)Nc1ccc(S(N)(=O)=O)cc1`, which growth is on record?
The growth was 107% (inactive).

How did the growth turn out when `O=C(CCCCCCC(=O)Nc1cccnc1)NO` was run?
The growth was 25.1% (inactive).

With `Clc1cccc(-c2nc(-c3cccs3)no2)c1` as the molecule, how does the growth read?
Its growth is 104% (inactive).

With `CCCCCCCCCCCCCCCCCCOCC(COCCOCC[N+]1(CCCCCC(=O)[O-])CCCC1)Oc1ncccn1` (stereo unspecified) as the molecule, how does the growth read?
Its growth is 62.6% (inactive).

`O=C1OCC2=C1C(c1ccc(Cl)c(Cl)c1)c1cc3c(cc1N2CCO)OCCO3` (stereo unspecified) was tested. Which growth did it give?
The growth was -53.7% (active).

How did the growth turn out when `COc1cc2nc(Nc3cccc(NC(C)=O)c3)nc(N)c2cc1OC` was run?
Its growth is 111% (inactive).

For `Cc1nc2ccc(CN(C)c3ccc(C(=O)N[C@@H](CCC(=O)O)C(=O)O)s3)cc2c(=O)[nH]1`, which growth is on record?
The growth was 57.3% (inactive).

`Nc1ncnc2[nH]c(=O)[nH]c12` was tested. Which growth did it give?
The growth was 98.4% (inactive).

Which growth does the source give for `COc1ccc2c(c1)sc1nc(-c3ccccc3)c(-c3cccnc3)n12` here?
The growth was 113% (inactive).

With `C=C(Cl)[C@@](Cl)(CBr)CC[C@@H](Br)C(C)(C)Cl` as the molecule, how does the growth read?
Its growth is -96.2% (active).

How did the growth turn out when `C[N+](C)(C)c1ncnc2nc[nH]c12` was run?
Its growth is 112% (inactive).

How did the growth turn out when `COC(=O)[C@@H]1[C@H](O)[C@H](C)[C@H](O)[C@@](C)(O)/C=C\C=C(C)C(=O)Nc2c(C)c(OC(C)=O)c3c(c2O)C(=O)C(C)=C2OCOC(=C23)C(C)=C[C@@](C)(O)[C@H](O)[C@@H](C)[C@H]1OC(C)=O` was run?
The growth was 112% (inactive).
